Consider one sequence from publication PMC7862700, “An all-to-all approach to the identification of sequence-specific readers for epigenetic DNA modifications on cytosine”.

Common to all, as to experiment: DAPPL (digital affinity profiling via proximity ligation, sequencing); 10 mM Tris-HCl pH 7.5, 50 mM NaCl, 1 mM DTT, 4% glycerol, room temperature, 30 min; GST-TFs on glutathione beads, 16-mer random dsDNA library, 0.1% formaldehyde crosslink after washing; high values mean tight binding
The target of experiment [1] is T1, FLI1 (Homo sapiens, UniProt Q01543 1-452).
T1 sequence: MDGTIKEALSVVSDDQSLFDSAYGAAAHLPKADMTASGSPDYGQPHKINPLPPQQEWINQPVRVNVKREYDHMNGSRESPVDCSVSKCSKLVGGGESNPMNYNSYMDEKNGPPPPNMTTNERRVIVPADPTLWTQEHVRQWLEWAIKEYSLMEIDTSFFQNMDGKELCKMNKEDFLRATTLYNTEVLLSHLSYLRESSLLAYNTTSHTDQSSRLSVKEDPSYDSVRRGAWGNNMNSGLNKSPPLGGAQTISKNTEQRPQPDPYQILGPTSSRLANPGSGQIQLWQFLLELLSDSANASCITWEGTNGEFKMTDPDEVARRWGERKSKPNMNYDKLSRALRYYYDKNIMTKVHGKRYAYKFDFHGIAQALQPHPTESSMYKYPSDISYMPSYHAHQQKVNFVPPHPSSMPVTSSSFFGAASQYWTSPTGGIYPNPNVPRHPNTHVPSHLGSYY
The conditions noted are these: protein: recombinant; tags: N-terminal GST; dsDNA, one strand shown. Put shortly:
(§1)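 Pools of DNA-barcoded human transcription factors, expressed in yeast as GST fusions on glutathione beads and combined with a tag-only sample, were incubated with 200 nmole of a 16-mer random double-stranded DNA library. Incubation took 30 min at room temperature in Tris/NaCl/DTT/glycerol buffer and was followed by washing, 0.1% formaldehyde crosslinking, proximity ligation (BsaI/T4 ligase, 1 h, 37 °C), PCR amplification and sequencing on an Illumina NextSeq500. Binding signal is the ratio of a hexamer's read frequency for a factor to its frequency for the tag-only sample.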

Experiment [2] addresses T2, ELK1 (Homo sapiens, UniProt P19419 1-428).
T2 sequence: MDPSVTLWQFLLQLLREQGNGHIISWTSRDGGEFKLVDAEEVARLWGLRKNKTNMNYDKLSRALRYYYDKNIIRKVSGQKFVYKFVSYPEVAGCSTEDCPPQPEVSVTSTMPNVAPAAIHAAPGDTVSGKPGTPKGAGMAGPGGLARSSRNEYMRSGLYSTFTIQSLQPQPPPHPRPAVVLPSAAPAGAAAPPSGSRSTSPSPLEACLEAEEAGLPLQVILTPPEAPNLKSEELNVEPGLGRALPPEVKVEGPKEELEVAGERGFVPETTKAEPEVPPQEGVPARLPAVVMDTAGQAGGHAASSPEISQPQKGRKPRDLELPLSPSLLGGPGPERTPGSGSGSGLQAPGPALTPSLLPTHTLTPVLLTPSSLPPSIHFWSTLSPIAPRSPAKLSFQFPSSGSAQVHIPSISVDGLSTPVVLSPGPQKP
The following applies: protein: recombinant; tags: N-terminal GST; dsDNA, one strand shown. Put shortly:
as §1

The target in experiment [3] is T3, GABPA (Homo sapiens, UniProt Q06546 1-454).
T3 sequence: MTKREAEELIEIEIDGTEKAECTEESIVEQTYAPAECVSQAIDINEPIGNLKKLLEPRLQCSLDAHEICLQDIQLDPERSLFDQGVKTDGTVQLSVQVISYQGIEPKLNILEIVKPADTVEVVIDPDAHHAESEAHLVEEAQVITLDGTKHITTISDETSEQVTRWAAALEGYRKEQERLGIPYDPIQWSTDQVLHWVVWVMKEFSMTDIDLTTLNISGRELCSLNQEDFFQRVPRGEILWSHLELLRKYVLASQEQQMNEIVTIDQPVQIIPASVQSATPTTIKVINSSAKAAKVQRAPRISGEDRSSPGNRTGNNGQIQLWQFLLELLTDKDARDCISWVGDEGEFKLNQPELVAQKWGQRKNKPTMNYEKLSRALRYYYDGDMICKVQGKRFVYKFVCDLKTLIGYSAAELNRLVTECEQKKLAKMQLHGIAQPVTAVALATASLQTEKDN
The following applies: protein: recombinant; tags: N-terminal GST; dsDNA, one strand shown. Put shortly:
as §1

The target of experiment [4] is T4, ERG (Homo sapiens, UniProt P11308 1-479).
T4 sequence: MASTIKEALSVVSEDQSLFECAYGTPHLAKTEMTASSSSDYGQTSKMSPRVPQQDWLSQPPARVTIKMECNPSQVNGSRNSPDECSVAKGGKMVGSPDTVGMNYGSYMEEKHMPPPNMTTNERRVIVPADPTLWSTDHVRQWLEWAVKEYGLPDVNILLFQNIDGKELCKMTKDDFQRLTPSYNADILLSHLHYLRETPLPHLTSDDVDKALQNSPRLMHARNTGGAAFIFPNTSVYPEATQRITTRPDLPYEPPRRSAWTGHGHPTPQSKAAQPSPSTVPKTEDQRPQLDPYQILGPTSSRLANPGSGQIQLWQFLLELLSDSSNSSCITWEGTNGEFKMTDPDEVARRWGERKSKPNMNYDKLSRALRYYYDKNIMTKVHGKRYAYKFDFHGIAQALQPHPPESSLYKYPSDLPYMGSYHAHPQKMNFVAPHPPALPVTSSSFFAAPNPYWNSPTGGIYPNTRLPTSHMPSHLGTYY
The following applies: protein: recombinant; tags: N-terminal GST; dsDNA, one strand shown. The method, boiled down:
as §1

Experiment [5] addresses ELF1 (Homo sapiens, UniProt P32519 1-619). The following applies: protein: recombinant; tags: N-terminal GST; dsDNA, one strand shown. The method, boiled down:
as §1

Experiment [6] addresses T5, EHF (Homo sapiens, UniProt Q9NZC4 1-300).
T5 sequence: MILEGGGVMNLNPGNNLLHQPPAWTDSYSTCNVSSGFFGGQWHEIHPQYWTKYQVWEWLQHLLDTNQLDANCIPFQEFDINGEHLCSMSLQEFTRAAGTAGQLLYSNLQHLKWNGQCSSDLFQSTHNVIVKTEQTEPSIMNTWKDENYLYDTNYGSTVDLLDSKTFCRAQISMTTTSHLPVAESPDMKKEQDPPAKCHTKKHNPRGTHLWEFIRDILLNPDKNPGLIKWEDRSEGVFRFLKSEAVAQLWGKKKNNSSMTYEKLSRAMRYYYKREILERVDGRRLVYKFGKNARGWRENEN
The following applies: protein: recombinant; tags: N-terminal GST; dsDNA, one strand shown. The method, boiled down:
as §1

Experiment [7] addresses SPI1 (Homo sapiens, UniProt P17947 1-270). The following applies: protein: recombinant; tags: N-terminal GST; dsDNA, one strand shown. Put shortly:
as §1

The target of experiment [8] is SPIB (Homo sapiens, UniProt Q01892 1-262). The following applies: protein: recombinant; tags: N-terminal GST; dsDNA, one strand shown. The method, boiled down:
as §1

In experiment [9] the target is T6, ELK3 (Homo sapiens, UniProt P41970 1-407).
T6 sequence: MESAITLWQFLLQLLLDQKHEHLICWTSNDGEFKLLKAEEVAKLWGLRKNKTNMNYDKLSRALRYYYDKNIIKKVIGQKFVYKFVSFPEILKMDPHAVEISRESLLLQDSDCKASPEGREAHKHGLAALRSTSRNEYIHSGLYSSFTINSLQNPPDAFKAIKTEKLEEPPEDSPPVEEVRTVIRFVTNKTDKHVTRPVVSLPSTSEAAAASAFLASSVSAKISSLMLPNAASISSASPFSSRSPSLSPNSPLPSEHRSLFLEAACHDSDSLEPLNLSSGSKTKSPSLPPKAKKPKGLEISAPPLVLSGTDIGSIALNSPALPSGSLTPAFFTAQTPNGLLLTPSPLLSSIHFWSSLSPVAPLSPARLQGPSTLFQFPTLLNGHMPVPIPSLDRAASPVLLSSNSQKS
The following applies: protein: recombinant; tags: N-terminal GST; dsDNA, one strand shown. Put shortly:
as §1

Experiment [10] deals with T7, FEV (Homo sapiens, UniProt Q99581 1-238).
T7 sequence: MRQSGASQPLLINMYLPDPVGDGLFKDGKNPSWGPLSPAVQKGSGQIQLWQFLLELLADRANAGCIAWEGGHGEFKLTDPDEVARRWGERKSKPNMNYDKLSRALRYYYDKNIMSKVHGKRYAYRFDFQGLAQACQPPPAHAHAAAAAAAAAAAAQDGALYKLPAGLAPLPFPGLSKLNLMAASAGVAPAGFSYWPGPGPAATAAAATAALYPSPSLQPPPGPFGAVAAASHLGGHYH
The conditions noted are these: protein: recombinant; tags: N-terminal GST; dsDNA, one strand shown. The method, boiled down: as §1

Experiment [11] addresses ETV5 (Homo sapiens, UniProt P41161 1-510). The following applies: protein: recombinant; tags: N-terminal GST; dsDNA, one strand shown. Put shortly:
as §1

The target of experiment [12] is HSF1 (Homo sapiens, UniProt Q00613 1-529). The conditions noted are these: protein: recombinant; tags: N-terminal GST; chain copies: 3; dsDNA, one strand shown. The method, boiled down:
as §1

The target in experiment [13] is T8, SPIC (Homo sapiens, UniProt Q8N5J4 1-248).
T8 sequence: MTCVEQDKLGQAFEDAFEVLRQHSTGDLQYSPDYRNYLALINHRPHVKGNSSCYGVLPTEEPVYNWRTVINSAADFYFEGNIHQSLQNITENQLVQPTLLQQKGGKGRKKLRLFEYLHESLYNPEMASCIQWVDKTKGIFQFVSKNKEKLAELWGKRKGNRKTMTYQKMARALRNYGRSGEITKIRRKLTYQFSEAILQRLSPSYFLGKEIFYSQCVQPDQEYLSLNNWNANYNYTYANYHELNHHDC
The following applies: protein: recombinant; tags: N-terminal GST; dsDNA, one strand shown. Put shortly:
as §1

In experiment [14] the target is ELF4 (Homo sapiens, UniProt Q99607 1-663). The following applies: protein: recombinant; tags: N-terminal GST; dsDNA, one strand shown. Put shortly:
as §1

Experiment [15] deals with T9, ELK4 (Homo sapiens, UniProt P28324-2 1-405).
T9 sequence: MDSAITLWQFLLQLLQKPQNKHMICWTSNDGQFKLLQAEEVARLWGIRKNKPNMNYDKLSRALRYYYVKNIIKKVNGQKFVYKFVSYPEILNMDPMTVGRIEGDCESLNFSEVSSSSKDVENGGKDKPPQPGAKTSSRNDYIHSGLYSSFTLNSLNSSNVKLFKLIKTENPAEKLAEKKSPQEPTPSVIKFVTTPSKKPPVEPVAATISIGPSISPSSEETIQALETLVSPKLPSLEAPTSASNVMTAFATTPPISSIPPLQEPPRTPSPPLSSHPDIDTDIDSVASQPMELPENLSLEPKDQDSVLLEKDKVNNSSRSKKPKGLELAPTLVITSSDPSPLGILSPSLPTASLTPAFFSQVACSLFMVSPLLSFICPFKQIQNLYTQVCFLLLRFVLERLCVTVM
The following applies: protein: recombinant; tags: N-terminal GST; dsDNA, one strand shown. Put shortly:
as §1

The target of experiment [16] is T10, ETV2 (Homo sapiens, UniProt O00321 1-342).
T10 sequence: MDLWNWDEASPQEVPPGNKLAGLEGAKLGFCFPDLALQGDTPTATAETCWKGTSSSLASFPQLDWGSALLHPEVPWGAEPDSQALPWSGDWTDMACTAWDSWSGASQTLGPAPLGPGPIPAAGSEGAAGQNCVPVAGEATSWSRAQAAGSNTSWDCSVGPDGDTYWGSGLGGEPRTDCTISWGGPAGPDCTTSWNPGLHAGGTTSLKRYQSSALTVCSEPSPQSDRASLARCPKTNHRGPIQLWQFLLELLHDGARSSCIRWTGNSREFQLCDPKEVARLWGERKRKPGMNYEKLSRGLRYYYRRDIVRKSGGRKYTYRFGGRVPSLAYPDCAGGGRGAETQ
The following applies: protein: recombinant; tags: N-terminal GST; dsDNA, one strand shown. Put shortly:
as §1

Experiment [17] deals with T11, ELF3 (Homo sapiens, UniProt P78545 1-371).
T11 sequence: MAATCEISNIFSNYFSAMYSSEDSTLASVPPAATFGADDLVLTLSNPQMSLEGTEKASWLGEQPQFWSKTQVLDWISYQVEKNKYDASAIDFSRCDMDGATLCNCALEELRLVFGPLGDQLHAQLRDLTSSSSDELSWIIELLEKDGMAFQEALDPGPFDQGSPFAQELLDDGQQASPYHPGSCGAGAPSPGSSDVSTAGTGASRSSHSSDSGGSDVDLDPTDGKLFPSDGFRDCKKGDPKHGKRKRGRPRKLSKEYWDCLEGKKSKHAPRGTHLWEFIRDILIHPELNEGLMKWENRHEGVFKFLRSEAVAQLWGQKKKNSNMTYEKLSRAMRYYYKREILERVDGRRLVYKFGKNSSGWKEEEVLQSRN
The conditions noted are these: protein: recombinant; tags: N-terminal GST; dsDNA, one strand shown. Put shortly: as §1

Experiment [18] deals with ETV1 (Homo sapiens, UniProt P50549 1-477). The conditions noted are these: protein: recombinant; tags: N-terminal GST; dsDNA, one strand shown. The method, boiled down:
as §1

SPIB, sequence (Q01892 whole entry): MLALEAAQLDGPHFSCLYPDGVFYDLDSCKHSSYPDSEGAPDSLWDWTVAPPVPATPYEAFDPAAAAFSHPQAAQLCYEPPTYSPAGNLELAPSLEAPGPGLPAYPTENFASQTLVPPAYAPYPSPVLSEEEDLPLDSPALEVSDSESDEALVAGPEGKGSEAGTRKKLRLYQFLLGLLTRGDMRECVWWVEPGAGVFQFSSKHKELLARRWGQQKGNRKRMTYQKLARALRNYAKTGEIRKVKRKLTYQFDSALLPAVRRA
HSF1, sequence (Q00613 whole entry): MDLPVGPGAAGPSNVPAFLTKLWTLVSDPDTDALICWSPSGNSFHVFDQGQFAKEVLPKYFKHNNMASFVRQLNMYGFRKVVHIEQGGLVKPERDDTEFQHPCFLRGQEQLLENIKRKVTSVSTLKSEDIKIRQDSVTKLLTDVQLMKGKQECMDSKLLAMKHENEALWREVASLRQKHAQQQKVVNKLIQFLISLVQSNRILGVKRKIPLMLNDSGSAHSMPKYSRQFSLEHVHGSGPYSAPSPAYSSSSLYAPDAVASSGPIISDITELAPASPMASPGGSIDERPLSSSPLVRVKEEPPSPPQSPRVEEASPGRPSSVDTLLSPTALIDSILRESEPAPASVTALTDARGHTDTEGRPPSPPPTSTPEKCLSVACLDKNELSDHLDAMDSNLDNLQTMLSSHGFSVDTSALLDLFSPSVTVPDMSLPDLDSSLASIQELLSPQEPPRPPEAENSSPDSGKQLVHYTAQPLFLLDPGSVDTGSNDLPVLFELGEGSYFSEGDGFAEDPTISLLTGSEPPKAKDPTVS
ETV5, sequence (P41161 whole entry): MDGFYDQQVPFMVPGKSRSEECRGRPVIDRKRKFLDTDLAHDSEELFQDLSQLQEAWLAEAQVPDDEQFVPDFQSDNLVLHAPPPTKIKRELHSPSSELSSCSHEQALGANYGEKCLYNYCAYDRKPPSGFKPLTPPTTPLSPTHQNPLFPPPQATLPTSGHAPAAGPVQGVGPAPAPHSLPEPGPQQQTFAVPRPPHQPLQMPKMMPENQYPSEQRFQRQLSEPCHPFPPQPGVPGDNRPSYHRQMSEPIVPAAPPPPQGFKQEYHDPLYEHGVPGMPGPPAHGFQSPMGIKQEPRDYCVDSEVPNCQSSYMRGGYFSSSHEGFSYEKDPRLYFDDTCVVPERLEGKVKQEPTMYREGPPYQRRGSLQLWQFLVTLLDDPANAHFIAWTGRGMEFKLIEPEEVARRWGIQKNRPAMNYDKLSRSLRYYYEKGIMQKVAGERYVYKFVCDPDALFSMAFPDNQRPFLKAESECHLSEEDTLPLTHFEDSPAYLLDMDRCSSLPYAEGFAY
ELF4, sequence (Q99607 whole entry): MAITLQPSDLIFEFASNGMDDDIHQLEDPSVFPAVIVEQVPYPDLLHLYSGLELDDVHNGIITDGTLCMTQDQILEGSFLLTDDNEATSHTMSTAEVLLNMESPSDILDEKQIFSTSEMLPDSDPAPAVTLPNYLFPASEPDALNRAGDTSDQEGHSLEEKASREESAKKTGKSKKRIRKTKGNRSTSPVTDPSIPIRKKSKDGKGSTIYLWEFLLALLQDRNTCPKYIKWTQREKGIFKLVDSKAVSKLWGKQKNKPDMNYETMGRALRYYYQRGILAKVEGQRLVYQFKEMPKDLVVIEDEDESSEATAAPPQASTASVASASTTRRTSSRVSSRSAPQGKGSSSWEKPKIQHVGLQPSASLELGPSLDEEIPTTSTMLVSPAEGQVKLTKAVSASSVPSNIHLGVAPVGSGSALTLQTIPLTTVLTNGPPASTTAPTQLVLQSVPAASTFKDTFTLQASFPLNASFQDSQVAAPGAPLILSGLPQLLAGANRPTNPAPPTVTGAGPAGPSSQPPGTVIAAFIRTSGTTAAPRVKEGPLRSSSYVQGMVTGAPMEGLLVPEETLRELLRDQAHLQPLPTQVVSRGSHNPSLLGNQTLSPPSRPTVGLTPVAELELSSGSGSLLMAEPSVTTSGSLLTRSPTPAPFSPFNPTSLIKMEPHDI
ETV1, sequence (P50549 whole entry): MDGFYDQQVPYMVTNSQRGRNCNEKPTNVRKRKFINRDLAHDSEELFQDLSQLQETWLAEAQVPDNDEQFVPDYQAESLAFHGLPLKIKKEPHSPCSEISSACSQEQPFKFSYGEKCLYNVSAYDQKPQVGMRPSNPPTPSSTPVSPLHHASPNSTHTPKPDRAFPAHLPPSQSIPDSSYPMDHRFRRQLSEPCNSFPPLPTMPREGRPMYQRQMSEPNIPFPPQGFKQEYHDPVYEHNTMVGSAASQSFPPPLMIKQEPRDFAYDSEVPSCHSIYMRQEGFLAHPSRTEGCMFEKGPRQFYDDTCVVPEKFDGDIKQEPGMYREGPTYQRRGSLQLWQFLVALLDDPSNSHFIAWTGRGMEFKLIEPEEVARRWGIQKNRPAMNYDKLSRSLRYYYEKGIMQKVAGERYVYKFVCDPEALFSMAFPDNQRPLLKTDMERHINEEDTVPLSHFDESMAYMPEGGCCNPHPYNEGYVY
ELF1, sequence (P32519 whole entry): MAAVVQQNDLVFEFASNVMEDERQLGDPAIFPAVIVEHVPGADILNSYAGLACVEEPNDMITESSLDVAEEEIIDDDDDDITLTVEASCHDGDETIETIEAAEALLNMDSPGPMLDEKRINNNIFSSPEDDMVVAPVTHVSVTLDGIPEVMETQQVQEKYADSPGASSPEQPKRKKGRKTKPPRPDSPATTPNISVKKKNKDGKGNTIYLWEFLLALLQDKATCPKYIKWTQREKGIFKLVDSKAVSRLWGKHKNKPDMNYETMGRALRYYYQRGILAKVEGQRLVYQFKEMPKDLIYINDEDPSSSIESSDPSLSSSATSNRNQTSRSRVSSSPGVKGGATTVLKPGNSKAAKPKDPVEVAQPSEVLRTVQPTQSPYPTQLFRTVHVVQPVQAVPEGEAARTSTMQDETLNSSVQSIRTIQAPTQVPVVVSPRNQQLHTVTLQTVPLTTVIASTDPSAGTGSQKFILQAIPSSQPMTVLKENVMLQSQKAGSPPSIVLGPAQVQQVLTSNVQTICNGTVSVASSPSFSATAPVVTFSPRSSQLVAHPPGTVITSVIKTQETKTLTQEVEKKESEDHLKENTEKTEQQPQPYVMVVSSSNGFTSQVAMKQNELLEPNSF

Regarding CTTGTC, the binding signal is 1.17 fold enrichment (6-mer frequency, TF over GST control) in experiment [1]; 1.33 fold enrichment (6-mer frequency, TF over GST control) in [2]; 1.32 fold enrichment (6-mer frequency, TF over GST control) in experiment [3]; 1.19 fold enrichment (6-mer frequency, TF over GST control) in [4]; 1.22 fold enrichment (6-mer frequency, TF over GST control) in experiment [5]; 1.19 fold enrichment (6-mer frequency, TF over GST control) in experiment [6]. Further, the binding signal in experiment [7] is 1.35 fold enrichment (6-mer frequency, TF over GST control); in experiment [8], 1.23 fold enrichment (6-mer frequency, TF over GST control); in [9], 1.34 fold enrichment (6-mer frequency, TF over GST control); in experiment [10], 1.23 fold enrichment (6-mer frequency, TF over GST control); in experiment [11], 1.34 fold enrichment (6-mer frequency, TF over GST control); in experiment [12], 1.07 fold enrichment (6-mer frequency, TF over GST control). In addition, the binding signal in experiment [13] is 1.14 fold enrichment (6-mer frequency, TF over GST control); in experiment [14], 1.41 fold enrichment (6-mer frequency, TF over GST control); in experiment [15] it was 1.33 fold enrichment (6-mer frequency, TF over GST control); in [16], 1.08 fold enrichment (6-mer frequency, TF over GST control); in [17], 1.32 fold enrichment (6-mer frequency, TF over GST control); in [18] it was 1.27 fold enrichment (6-mer frequency, TF over GST control).
